This is one part of a sample in which hits are shown more often than they occur.
mHTT-CaM PPI inh: disrupts binding of mutant huntingtin to calmodulin | P42858 | AlphaScreen His-mHTT/GST-CaM binding, luminescence | inhibition, % at 15 µM | hit rate 3.6% among 190,000 | AID 1671202
Pf apPOL inh: Pf-apPOL DNA polymerase inhibition. Recombinant Pf-apPOL, molecular beacon fluorescence, 1.5 h. inhibition, % at 10 µM. hit rate 0.25% among 210,000
Numbers stand for hits; – = inactive; · = no result given. No stated cut-off is given here; in the data, active means inhibition above about 50%; inactive means the rest.

SMILES	mHTT-CaM PPI inh	Pf apPOL inh
COc1cccc(CNC(=O)c2cnn3c(C)c(Cc4ccccc4)c(C)nc23)c1	–	–
CC(=O)N1CC(C(=O)NCC2CC2)CC(c2cccc(C)c2)C1 (stereo unspecified)	–	–
O=[N+]([O-])c1cccc2c1NC(c1ccc(F)cc1)C1CC=CC21 (stereo unspecified)	83	–
COc1ccc(C2/C=C\CN(C(=O)c3ccc(C)cc3)CC(=O)N2Cc2ccc(F)cc2)cc1 (stereo unspecified)	75	–
Cc1cccnc1Nc1nc(-c2ccc(O)c(O)c2)cs1	62	–
Oc1c(Br)cc(Br)cc1C=Nc1ccc(F)cc1	–	·
CC(C)CCNC(=O)N1CC(C(=O)N2CCCCC2)C2(CCOCC2)C1 (stereo unspecified)	–	–
CC1CCCC2(C1)C(C#N)=C(SCC(=O)Nc1ccc(Br)cc1)NC(=O)C2C#N (stereo unspecified)	73	–
CC(C)(C)N=C1Nc2ncccc2NC12CCN(C(=O)c1cc(-c3cccs3)[nH]n1)CC2	57	–
O=C(Nc1c(-c2ccc(C(F)(F)F)cc2)nc2ccccn12)C1CCCC1	–	–
COc1ccccc1N1CCN(C(=O)c2nn(-c3ccc(F)cc3)cc2OC)CC1	68	–
COc1cc(/C=N/O)ccc1Oc1ccc([N+](=O)[O-])cn1	–	–
Cc1nnc2sc(SCC(=O)Nc3cccc(C(F)(F)F)c3)nn2c1=O	99	–
COc1ccc(CCNC(=O)C2C3C=CC(C3)C2C(=O)O)cc1 (stereo unspecified)	–	–
COc1cc(OC)c(NC(=O)Cn2cc3c(n2)CCCCC3)cc1Cl	–	–
CCc1ccc(CN2CCC(C(=O)NCc3ccco3)CC2)cc1	–	–
O=C(NCCCN1CCOCC1)c1cc2nc(-c3ccco3)cc(C(F)(F)Cl)n2n1	–	–
COc1ccc(N2CCN(S(=O)(=O)N(C)C)CC2)cc1	–	–
OC(CNCCc1ccccc1)CN1c2ccccc2Sc2ccccc21 (stereo unspecified)	100	–
CN(C)c1ccc(/C=C/C=C/c2cccc[n+]2C)cc1	–	–
COc1cc(-c2nc(C=Nc3ccc(F)cc3)c(O)o2)cc(OC)c1OC	–	–
O=C(NCC1COC2(CCCC2)O1)NC1CCCCC1 (stereo unspecified)	–	–
O=C1CSC(c2ccccc2)N1c1ccccc1 (stereo unspecified)	–	–
Nc1c(C(=O)O)cc(Br)c2c1C(=O)c1ccccc1C2=O	51.8	–
COC(=O)c1cc(Nc2cccc(F)c2)c2cccc(F)c2n1	–	–
SMILES	mHTT-CaM PPI inh	Pf apPOL inh
Fc1ccccc1CN1CCCN(c2ncccc2-c2nc(C3CC3)no2)CC1	–	–
CC1=C(C#N)C(=O)NC(=O)/C1=C\c1ccc(-c2cc([N+](=O)[O-])ccc2Cl)o1	–	–
COc1ccc(NC(=O)COc2ccccc2)c2ccccc12	–	74
Cn1nc(C(=O)NCc2ccc3c(c2)OCO3)c2c1CCN(C(=O)c1ccco1)C2	–	–
Cc1c(C(=O)Nc2ccc3c(c2)N(C(=O)c2cccs2)CC3)cnn1-c1ccccc1	–	–
COc1ccc(-c2noc(C3CCN(CC(=O)Nc4ccccc4C)CC3)n2)cc1	66	–
CC(C)N1CC2=C(OC(N)=C(C#N)C2c2cccs2)/C(=C/c2cccs2)C1 (stereo unspecified)	66	·
FC(F)(F)c1cc(-c2ccc(-c3ccn[nH]3)o2)cc(C(F)(F)F)c1	·	–
Cc1cc(C)nc(SCC(=O)c2ccc(C(C)C)cc2)n1	–	–
O=C1NC(=O)/C(=C/c2ccc(Cl)c([N+](=O)[O-])c2)S1	–	–
Cc1ccc(SCC(=O)Nc2ccc(F)cc2)cc1	·	–
CC(Cc1ccco1)NC(=O)CCCc1ccccc1 (stereo unspecified)	–	–
COc1ccc(Cl)cc1S(=O)(=O)N1CCCC(C)(C(=O)NCc2ccccc2)C1 (stereo unspecified)	95	–
COc1ccc(/C=C2\C(=O)c3ccc(C(=O)O)cc3C2=O)cc1OC	–	–
CC(C)C(C(=O)O)N1C(=O)C(=Cc2ccco2)SC1=S (stereo unspecified)	–	–
O=C1NC(=Nc2ccc(F)cc2)S/C1=C/c1cccs1	–	–
CCN(Cc1ccccc1)S(=O)(=O)c1ccc(C(=O)Nc2nnc(C3CC3)o2)cc1	72.0	–
O=C(Nc1nnc(-c2ccco2)o1)c1ccc([N+](=O)[O-])cc1	–	–
CCN(CC)CC(=O)N1c2ccccc2Sc2ccc(Cl)cc21	–	–
COc1cccc(Nc2ncnc3c2nnn3Cc2ccc(Cl)cc2)c1	·	–
CCCCCC=CC(=O)CCc1ccc(O)c(OC)c1	·	–
Cc1ccc(-c2noc(C3CCN(CC(=O)Nc4c(C)cccc4C)CC3)n2)cc1	–	–
COc1cccc(C2=NOC(C(=O)Nc3cc(Br)ccc3O)C2)c1OC (stereo unspecified)	–	–
Brc1ncnc2nc[nH]c12	–	·
COc1ccccc1N1CCN(C(C)C(=O)Nc2ccc(F)cc2)CC1 (stereo unspecified)	–	–
SMILES	mHTT-CaM PPI inh	Pf apPOL inh
CCCC(=O)N1CCc2cn(CC(C)C)c3cccc(c23)C1	53	–
COCCN(CCOC)S(=O)(=O)c1ccc(C(=O)Nc2nnc(C)o2)cc1	–	–
Cc1cccc(C(=O)Nc2cccn3nc(C(C)C)nc23)c1	–	–
COc1cn(CC(=O)NCc2ccco2)c(CO)cc1=O	–	–
CSc1cccc(NC(=O)c2ccccc2F)c1	·	–
O=C(C1CCCN(S(=O)(=O)N2CCCCCC2)C1)N1CCC2(CC1)OCCO2 (stereo unspecified)	–	–
Cc1ccc(C(=O)Nc2cccc(-c3nc4ncccc4o3)c2C)cc1C	–	–
O=C1C(=CC=CC2=C(O)c3ccccc3S2(=O)=O)S(=O)(=O)c2ccccc21	57	·
O=[N+]([O-])c1ccc(F)c(C(F)(F)F)c1	–	·
O=C(CSC1CCCC1)N1CCN(c2ccc(-c3ccccn3)nn2)CC1	100	–
O=C(Nc1ccccn1)C12CC3CC(CC(Cl)(C3)C1)C2	–	–
Cc1ccc(Nc2nc(-c3c(C)nc4ncccn34)cs2)cc1	80	–
COc1ccc(C(=O)Nc2c3c(nn2-c2ccccc2)CSC3)cc1OC	–	–
Cc1ccc(C2CC(c3cccs3)=NN2C(=O)CN(C)C(=O)C2CCC2)cc1 (stereo unspecified)	51	–
CC(=O)OC1C2c3c(ccc4c3OC(c3ccccc3)CC4=O)OC2OC1(C)C (stereo unspecified)	·	–
